Laboratory results from PubChem BioAssay AID1851 (National Center for Advancing Translational Sciences (NCATS), 2009).
Hit rate of the full screen: of about 16,000 compounds, about 5,100 (32%) were called active. Roughly 25% stayed inconclusive and do not appear here. This is one part of the list. A number with no mark means an inactive call. The call rests on the fitted dose curve; in most records, active means well fitted curve in the direction sought with a large enough effect; inconclusive means small, poorly fitted or top-dose-only effect, or effect the other way; inactive means no such curve, though single readings can be large or run the other way.
On the % scale 0 is the no-effect control and ±100 the full control effect.

The molecules below were run against Cytochrome P450 3A4 (Homo sapiens) (UniProt P08684) (assay: Cytochrome panel assay with activity outcomes). Settings: recombinant CYP, pro-luciferin dealkylation, luminescence, p450-cyp3a4; series mostly up to 57.1 µM; activity, negative = inhibition: at the top concentration.
Chain of Cytochrome P450 3A4 (Homo sapiens) (P08684 whole entry, looked up): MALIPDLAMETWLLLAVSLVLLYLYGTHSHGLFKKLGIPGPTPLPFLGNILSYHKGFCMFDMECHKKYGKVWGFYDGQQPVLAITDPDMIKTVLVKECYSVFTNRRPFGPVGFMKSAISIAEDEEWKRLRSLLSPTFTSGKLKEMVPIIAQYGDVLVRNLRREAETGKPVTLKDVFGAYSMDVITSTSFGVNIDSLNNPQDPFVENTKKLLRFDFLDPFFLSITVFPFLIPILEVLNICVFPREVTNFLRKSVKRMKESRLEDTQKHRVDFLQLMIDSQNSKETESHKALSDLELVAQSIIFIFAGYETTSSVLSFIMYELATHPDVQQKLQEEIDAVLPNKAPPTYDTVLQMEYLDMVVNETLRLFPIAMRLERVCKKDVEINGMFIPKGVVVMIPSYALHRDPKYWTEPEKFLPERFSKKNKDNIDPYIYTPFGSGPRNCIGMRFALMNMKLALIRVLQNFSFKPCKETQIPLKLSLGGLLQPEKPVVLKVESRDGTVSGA
For `Clc1ccc2oc(-c3cccnc3)nc2c1`, the “activity, negative = inhibition” value was -3.98%. For `COc1ccc2nc3c(c([Si](C)(C)C(C)(C)C)c2c1)Cn1c-3cccc1=O`, the AC50 was 1.58 µM (active). For `CC(C)CO/N=C1/C[C@@H](O)[C@@H](O)[C@@H]2[C@@H]3C(=O)N([C@@H](C)c4ccccc4)C(=O)[C@H]3CC[C@@H]12`, the activity, negative = inhibition was -29.6% [at 11.4 µM]. `COc1ccccc1-c1cc(NCc2ccccc2)ncn1` was tested, and the “activity, negative = inhibition” value was -25.9%. For `COCCn1c(=O)c(-c2cccs2)nc2cnc(N3CCNCC3)nc21`, the AC50 was 15.8 µM (active). `C#CCn1c(=O)c2c(ncn2C)n(C)c1=O` was tested, and the “activity, negative = inhibition” value was -5.18%. `CC(C)(C)NC[C@H](O)COc1cccc2c1CCCC2=O` was tested, and the AC50 was “inactive”. `COc1ccc(NC(=O)c2ncn[nH]2)cc1` was tested, and the “activity, negative = inhibition” value was -23.5%. For `O=C(COC(=O)c1cccc(S(=O)(=O)N2CCN(c3ccccc3)CC2)c1)NCc1ccco1`, the AC50 was 12.6 µM (active). With `COc1ncc2nc(-c3cccc(C#N)c3)c(=O)n(CCC#N)c2n1` the AC50 was 25.1 µM (active). For `Cc1nc(NS(=O)(=O)c2ccccc2C)c2c3c(sc2n1)CCC3`, the AC50 was 8.91 µM (active). With `Fc1ccc2nc(Nc3nc4c(s3)CCCC4)sc2c1` the AC50 was 22.4 µM (active). `C=CC[C@@H]1C=C[C@H](O/N=C(\C)CCN2CCCc3nc(C)c(C)cc32)[C@H](CO)O1` was tested, and the AC50 was 2.51 µM (active). `COc1ccc2[nH]cc(CCNc3cc(-c4cccnc4)ncn3)c2c1` was tested, and the AC50 was 3.98 µM (active). With `Cc1ccc(C(CC(=O)c2ccco2)SCCO)cc1` (configuration not stated) the “activity, negative = inhibition” value was -23.2%. In the case of `O=C(Cc1ccc(Cl)cc1)N1CCN(C(=O)c2ccco2)CC1`, the “activity, negative = inhibition” value is reported as 2.03%. With `COCCn1c(=O)c(-c2ccc(OC)cc2)nc2cnc(N3CCNCC3)nc21` the AC50 was 15.8 µM (active). `c1ccc2c(c1)nnn2CN1CCOCC1` gave an activity, negative = inhibition of -7.23% [at 11.4 µM]. For `COc1ccc(-n2c(CNC(=O)c3ccc(S(=O)(=O)N4CCCC4)cc3)n[nH]c2=S)cc1`, the AC50 was 12.6 µM (active). Work on `O=C(O)CC1(CC(=O)O)Nc2ccccc2SC1=O` yielded an activity, negative = inhibition of -8.21% [at 11.4 µM]. With `CN(Cc1n[nH]c(=S)n1C)S(=O)(=O)c1ccccc1` the “activity, negative = inhibition” value was -10.1%. In the case of `O=C(NNC(=O)c1sc2ccccc2c1Cl)Nc1ccc(Cl)cc1`, the AC50 is reported as 12.6 µM (active). `N#Cc1ccc(C(c2nnnn2C2CCCC2)N2CCC(Cc3ccccc3)CC2)cc1` (configuration not stated) was tested, and the AC50 was 4.47 µM (active). For `CCOc1ccc(/C(O)=C2/C(=O)C(=O)N(CCOCCO)C2c2cccnc2)cc1` (configuration not stated), the “activity, negative = inhibition” value was -16%. With `CCOc1ccc(/C=C2\C(=O)c3ccccc3OC2c2ccccc2)cc1` (configuration not stated) the “activity, negative = inhibition” value was 17.9%. With `CCc1ccc(C2=Nn3c(nnc3-c3cccs3)SC2)cc1` the AC50 was 25.1 µM (active). With `c1ccc2c(c1)ncn2-c1ccc(-c2ccnc(-c3ccncc3)n2)cc1` the AC50 was 0.501 µM (active). In the case of `CC(C)CCn1nnnc1C(c1ccc(F)cc1)N1CCN(C(=O)c2ccco2)CC1` (configuration not stated), the AC50 is reported as 7.94 µM (active). For `[N-]=[N+]=Nc1ccc(C(=O)CSC[C@@H](NC(=O)CC[C@@H](N)C(=O)O)C(=O)NCC(=O)O)cc1`, the “activity, negative = inhibition” value was 1.42%. `c1ccc(-c2nccc(-c3ccc(-n4cnc5ccccc54)cc3)n2)nc1` was tested, and the “activity, negative = inhibition” value was -16.7%. With `CC(C)c1nc2oc3ccccc3c(=O)c2c(=O)n1-c1ccccc1` the “activity, negative = inhibition” value was 26.1%. Work on `CC(=O)C1=C(NC(=O)c2ccc(F)cc2)CC2C1C2(C)C` (configuration not stated) yielded an activity, negative = inhibition of 10% [at 2.29 µM]. `Cc1ccccc1-c1cncnc1Nc1ccc(F)cc1` was tested, and the AC50 was 0.2 µM (active). With `CN(C)/C(CN1CCN(C=O)CC1)=C1\N=C(c2ccccc2)OC1=O` the “activity, negative = inhibition” value was -24.6%. `CN1CCN(CN2C(=O)C3C4C=CC(C3C2=O)C2C3C(=O)N(CN5CCN(C)CC5)C(=O)C3C42)CC1` (configuration not stated) showed an activity, negative = inhibition of -12.9% [at 11.4 µM]. In the case of `CCC(=O)NC(Nc1sc2c(c1C(=O)OC)CCCC2)(C(F)(F)F)C(F)(F)F`, the activity, negative = inhibition is reported as -7.25% [at 2.29 µM]. In the case of `CN1CC(c2ccccc2)C2(COc3ccccc3C2=O)C12C(=O)Nc1ccccc12` (configuration not stated), the AC50 is reported as 3.98 µM (active). For `CCC(C)NC(=O)CCS(=O)(=O)c1ccc(Br)s1` (configuration not stated), the AC50 was 0.891 µM (active). In the case of `NCCCC(=O)O`, the “activity, negative = inhibition” value is reported as -1.16%. `CC(C)NC[C@H]1CCc2cc(CO)c([N+](=O)[O-])cc2N1` gave an activity, negative = inhibition of -14.3% [at 25.6 µM]. For `CCOC(=O)N1CCC(NC(=O)CS(=O)(=O)Cc2nc(-c3cccc(OC)c3)oc2C)CC1`, the AC50 was 7.08 µM (active). `O=C(NN=C1c2ccccc2-c2ccccc21)c1ccccn1` was tested, and the AC50 was 14.1 µM (active). In the case of `O=C(O)c1cc(=O)[nH]c(SCc2ccccc2)n1`, the “activity, negative = inhibition” value is reported as 0.661% [at 11.4 µM]. In the case of `O=C(O)CCC(=O)c1ccc(Cl)cc1`, the activity, negative = inhibition is reported as 1.22% [at 11.4 µM]. For `Cc1ccc(NC(=O)c2cc(N3C(=O)C4CC=CCC4C3=O)ccc2N2CCOCC2)cc1Cl` (configuration not stated), the AC50 was 12.6 µM (active). For `COc1ccc(CCNC(=O)CC(NS(=O)(=O)c2ccc(NC(C)=O)cc2)C(C)C)cc1OC` (configuration not stated), the AC50 was 15.8 µM (active). `CCN(CC)c1ccc(N2C(=O)/C(=C\c3cccnc3)SC2=S)cc1` gave an activity, negative = inhibition of -14.7% [at 2.29 µM]. With `CCN(CC)S(=O)(=O)c1cc(C(=O)Nc2ccncc2)ccc1Cl` the AC50 was 1 µM (active). In the case of `Cc1ccc(S(N)(=O)=O)cc1NC(=O)/C=C/c1cccs1`, the “activity, negative = inhibition” value is reported as -17.8%. In the case of `O=C(N/N=C/C=C/c1ccc([N+](=O)[O-])cc1)c1cccs1`, the “activity, negative = inhibition” value is reported as -1.51%. With `Clc1ccc(CSc2nccn2Cc2ccccc2)cc1` the AC50 was 7.08 µM (active). For `CN(Cc1ccco1)c1ncncc1-c1cccnc1`, the AC50 was 2.51 µM (active). For `CCCC(=O)Nc1c2c(nn1-c1ccc(C)cc1C)CSC2`, the AC50 was 7.08 µM (active). Work on `COc1ccc(CN[C@H](C)C(=O)O)cc1` yielded an activity, negative = inhibition of 0.14% [at 11.4 µM]. For `COc1ccc(Cl)cc1NC(=O)C12CCC(C)(C(=O)O1)C2(C)C` (configuration not stated), the AC50 was 15.8 µM (active). For `CCCNS(=O)(=O)c1ccc(OCC(=O)OC)cc1`, the “activity, negative = inhibition” value was -2.12%. For `Oc1[nH]c2ccccc2c1N=Nc1ccc(C(F)(F)F)cn1`, the “activity, negative = inhibition” value was 4.51%. Work on `Cc1c(C)c2c(C)[nH]nc2oc1=O` yielded an activity, negative = inhibition of 4.7% [at 11.4 µM]. `c1ccc2c(c1)oc1c(NCCCn3ccnc3)ncnc12` was tested, and the AC50 was 0.631 µM (active). `CCN(CC)C(=O)C1=C(C)NC(=S)NC1c1cn(-c2ccccc2)nc1-c1ccc(Cl)cc1` (configuration not stated) was tested, and the AC50 was 7.08 µM (active). In the case of `COc1ccc(C(=O)N2CCC3(CCN(C)CC3)CC2)cc1`, the “activity, negative = inhibition” value is reported as -26%. Work on `Nc1nccc(Nc2ccc(S(N)(=O)=O)cc2)n1` yielded an activity, negative = inhibition of -5.22% [at 11.4 µM]. In the case of `Cc1cccc(C2NC(=O)c3c(sc(C)c3C)N2)c1O` (configuration not stated), the AC50 is reported as 12.6 µM (active). For `C[N+]1(C)CCc2cc(O)c(O)cc2[C@H]1Cc1ccc(O)c(O)c1`, the “activity, negative = inhibition” value was -3.96% [at 11.4 µM]. For `Cc1cc(NC(=O)c2ccco2)ccc1-n1cnnn1`, the AC50 was 8.91 µM (active). With `CS(=O)(=O)N1CCC2(CC1)CN(C(=O)Nc1ccccc1)C2` the “activity, negative = inhibition” value was -13%. With `O=C(COc1ccc(Cl)cc1)NCCC1=CCCCC1` the activity, negative = inhibition was -14.7% [at 11.4 µM]. With `Cn1ccnc1C[C@@](C)(O)c1ccccc1` the activity, negative = inhibition was -4.26% [at 11.4 µM]. `CCNc1ncc2nc(-c3ccc(Cl)cc3)c(=O)n(C)c2n1` was tested, and the “activity, negative = inhibition” value was -10.1%. For `Nc1ccccc1N=Nc1c(S(=O)(=O)O)cc2cc(S(=O)(=O)O)cc(O)c2c1O`, the activity, negative = inhibition was -15.9% [at 11.4 µM]. `Cn1c(=O)c(-c2ccc(Cl)cc2)nc2cnc(Nc3ccccc3)nc21` was tested, and the “activity, negative = inhibition” value was -6.47%. `Cc1ccccc1/C=C1\OC(=O)c2ccccc21` was tested, and the “activity, negative = inhibition” value was -28.4%. For `COc1ccc(-c2oc3ccccc3c(=O)c2OC(=O)c2ccc(C)cc2)cc1`, the “activity, negative = inhibition” value was 2.5%. With `CCC(C)(C)n1nnnc1C(c1ccc(C)cc1)N1CCC(C)CC1` (configuration not stated) the activity, negative = inhibition was 21.5% [at 2.29 µM]. `Cc1ncc(N=Nc2ccccc2Cl)c(-c2ccccc2)n1` was tested, and the “activity, negative = inhibition” value was -21.3%. `COc1ccc(N2CC(C(=O)Nc3cc(C)on3)CC2=O)cc1` (configuration not stated) was tested, and the “activity, negative = inhibition” value was -17.7%. With `Cc1cccc(NC(=S)NNC(=O)CC(C)O)c1C` (configuration not stated) the “activity, negative = inhibition” value was -9.46%. In the case of `COC(=O)C1=C(NC(=O)c2cccs2)CCS1`, the AC50 is reported as 15.8 µM (active). For `CCN(CC)c1ccc2cc(C(C)=O)c(=O)oc2c1`, the “activity, negative = inhibition” value was -19.1%. For `CC(CO)Nc1nc(SCc2ccccc2)nc2sc3c(c12)CCC3` (configuration not stated), the AC50 was 14.1 µM (active). With `FC(F)(F)c1cnc(N2CCC(=NOCc3ccc(Cl)cc3)CC2)c(Cl)c1` the “activity, negative = inhibition” value was 1.69%. Molecule `Cn1c(=O)c2[nH]c(CCCCc3nc4ccccc4[nH]3)nc2n(C)c1=O` has an activity, negative = inhibition of -19% [at 11.4 µM]. With `Cn1c(C(=O)Nc2ccccc2)cc2sccc21` the AC50 was 25.1 µM (active). With `O=C(COc1ccc2ccccc2c1)Nc1ccc(Cc2ccncc2)cc1` the AC50 was 0.708 µM (active). `CCN1CC=C2C(C#N)=C(N)C(C#N)(C#N)[C@H](c3ccoc3)[C@H]2C1` was tested, and the AC50 was 11.2 µM (active). For `Cc1ccc(OCC(=O)NNC(=O)CCC(=O)NCc2ccccc2)cc1`, the AC50 was “inactive”. In the case of `Cc1noc(C)c1C(=O)N1CCC2(CCCN(C(c3ccccc3)c3ccccc3)C2)CC1`, the “activity, negative = inhibition” value is reported as -26.6%. For `CN1CCc2c(c3c(n2C)CCN(C)[C@H]3c2ccccc2F)[C@@H]1c1ccccc1F`, the AC50 was 7.94 µM (active). `O=C1Nc2ccc(F)cc2C12SCCS2` was tested, and the “activity, negative = inhibition” value was -8.71%. For `CC1CC(OCC(O)CN2CCN(Cc3ccccc3)CC2)CC(C)(C)C1` (configuration not stated), the AC50 was 8.91 µM (active). `COc1ccccc1CN1CC[C@@]2(CCCN(S(=O)(=O)c3ccccc3)C2)C1` was tested, and the AC50 was 10 µM (active). `CN1C(=O)C[C@H](c2ccccc2)C1=O` was tested, and the activity, negative = inhibition was -5.93% [at 25.6 µM]. In the case of `O=c1c(-c2cccc(Cl)c2)nc2cncnc2n1Cc1ccccc1`, the “activity, negative = inhibition” value is reported as -22.5%. Molecule `O=C(c1ccc([N+](=O)[O-])cc1)n1nc(-c2ccccc2)nc1NCc1ccccc1` has an activity, negative = inhibition of 13.6% [at 2.29 µM]. `COC(=O)c1c(-c2ccc3ccccc3c2)csc1NC(=O)Cc1ccc(OC)c(OC)c1` was tested, and the AC50 was 1.78 µM (active). In the case of `CC1=C(C(N)=O)C(c2ccccn2)n2nc(SCc3ccccc3Cl)nc2N1` (configuration not stated), the AC50 is reported as 6.31 µM (active). In the case of `CC1=C(C(=O)N2CCCCCC2)C2(CCC(C)CC2)OC1=O` (configuration not stated), the AC50 is reported as 11.2 µM (active). With `O=C(O)[C@H](CCc1ccccc1)N1C(=O)c2ccccc2C1=O` the activity, negative = inhibition was 9.26% [at 11.4 µM]. For `C[n+]1cccc(CNC(=O)/C=N/O)c1`, the “activity, negative = inhibition” value was -4.34%. `Cc1cccc(NC(=O)CCS(=O)(=O)c2cccc3nsnc23)c1C` was tested, and the activity, negative = inhibition was -25.6% [at 2.29 µM]. With `CC(C)C1NC(=S)N(Cc2ccccc2)C1=O` (configuration not stated) the AC50 was 14.1 µM (active). For `CCSc1nnc(NC(=O)COc2ccc3ccccc3c2)s1`, the activity, negative = inhibition was -4.8% [at 2.29 µM].
